# Data reported in the antibiotic and cytotoxicity screens of Wong et al. (2023).
# Screen size: about 39,000 compounds; about 3,300 (8.5%) were called active. This is one part of a sample in which actives are shown more often than they occur.
# Test system: HepG2
# Assay: cytotoxicity call (relative viability < 0.9)
# Conditions: 10 µM
row,SMILES,cytotoxicity call
1,C[C@@H]1CCCCO[C@@H](CN(C)S(=O)(=O)c2ccc(Cl)cc2)[C@H](C)CN([C@H](C)CO)C(=O)c2cc(NC(=O)CCC(F)(F)F)ccc2O1,active
2,CCOc1ccc(NC(=O)CC(C)O)cc1 (configuration not stated),inactive
3,CN1C[C@]2(CCN(C(=O)c3cn(CCN4CCNCC4)nn3)C2)OC1=O,inactive
4,COc1ccc([Si](C)(C)[C@@H]2[C@@H](CC(=O)N3CCC[C@H]3CO)O[C@]3(C(=O)N(Cc4ccc(N5C(=O)c6cccc7cccc5c67)cc4)c4ccccc43)[C@H]2C)cc1,inactive
5,Cc1ccc(S(=O)(=O)N(C)C[C@H]2OCCCC[C@H](C)Oc3ccc(NS(=O)(=O)c4ccc(F)cc4)cc3C(=O)N([C@H](C)CO)C[C@@H]2C)cc1,inactive
6,C=CCOC(=O)[C@@H]1[C@H]2C(=O)O[C@H](c3ccccc3)[C@H](c3ccccc3)N2[C@H](c2ccc(OCCOC(=O)[C@@H]3C[C@@H]4C(=O)N[C@@H](CCCCNC(C)=O)C(=O)N4[C@@H]3c3ccc(O)cc3)cc2)[C@@]12C(=O)Nc1ccccc12,inactive
7,C[C@@H]1CN([C@@H](C)CO)C(=O)c2cc(NS(=O)(=O)c3ccc(Cl)cc3)ccc2O[C@H]1CN(C)Cc1ccc(Oc2ccccc2)cc1,inactive
8,CCCCNc1ccc(C(=O)OCCN(C)C)cc1.Cl,active
9,C[C@@H]1CCCCO[C@H](CN(C)CC2CCCCC2)[C@H](C)CN([C@H](C)CO)C(=O)c2cc(NC(=O)Cc3ccccc3)ccc2O1,inactive
10,COc1cccn(CC(=O)N2CCO[C@@H](CCN)C2)c1=O,inactive
11,Cn1cnc(CCNC(=O)C[C@@H]2CC[C@@H]3[C@H](COC[C@@H](O)CN3C(=O)Nc3ccc(Cl)cc3)O2)c1,inactive
12,C[C@@H]1CCCCO[C@@H](CN(C)S(=O)(=O)c2ccccc2)[C@H](C)CN([C@H](C)CO)C(=O)c2cc(NC(=O)Nc3cccc4ccccc34)ccc2O1,inactive
13,C[Si](C)(C)O[Si](C)(C)O[Si](C)(C)C,inactive
14,C[C@H]1CN([C@@H](C)CO)S(=O)(=O)c2ccc(C#Cc3ccc(F)cc3)cc2O[C@@H]1CN(C)S(C)(=O)=O,active
15,COc1cc(NC(=O)CCN2CCC(OC(=O)Nc3ccccc3-c3ccccc3)CC2)c(Cl)cc1CNC[C@H](O)c1ccc(O)c2nc(O)ccc12,active
16,C[C@H]1CN([C@@H](C)CO)C(=O)c2cc(NC(=O)Nc3ccc(C(F)(F)F)cc3)ccc2O[C@@H]1CN(C)Cc1ccc(Oc2ccccc2)cc1,inactive
17,C[C@H](CO)N1C[C@H](C)[C@H](CN(C)C(=O)Nc2ccc(C(F)(F)F)cc2)Oc2ncc(-c3ccc(C#N)cc3)cc2C1=O,inactive
18,CN(C)CC(=O)N[C@H]1CC[C@H](CCNS(=O)(=O)c2ccccc2)O[C@H]1CO,inactive
19,C[C@@H]1CN([C@@H](C)CO)C(=O)Cc2cc(NC(=O)Nc3ccc(C(F)(F)F)cc3)ccc2O[C@H]1CN(C)C(=O)Nc1ccc(F)cc1,inactive
20,C[C@@H]1CN([C@@H](C)CO)C(=O)c2cc(NC(=O)Nc3ccc(F)cc3)ccc2O[C@@H]1CN(C)Cc1ccc(-c2ccccc2)cc1,active
21,CO[C@H]1CCCNC1,inactive

row,SMILES,cytotoxicity call
1,COc1ccc(S(=O)(=O)N(C)C[C@@H]2Oc3c(NC(=O)c4ccncc4)cccc3C(=O)N([C@H](C)CO)C[C@H]2C)cc1,inactive
2,O=P(O)(O)CN1CCN(CP(=O)(O)O)CCN(CP(=O)(O)O)CCN(CP(=O)(O)O)CC1,inactive
3,C[C@@H]1CN([C@H](C)CO)C(=O)Cc2cc(NS(=O)(=O)c3cccs3)ccc2O[C@@H]1CN(C)S(=O)(=O)c1ccc(F)cc1,inactive
4,Cc1ccc(S(=O)(=O)Oc2ccc(/N=N/c3ccc(-c4ccc(/N=N/c5c(O)ccc6cc(S(=O)(=O)O)cc(S(=O)(=O)O)c56)c(C)c4)cc3C)cc2)cc1,inactive
5,COc1ccc(CN(C)C[C@H]2OCCCC[C@@H](C)Oc3ccc(NS(=O)(=O)c4ccc(OC)cc4)cc3C(=O)N([C@@H](C)CO)C[C@H]2C)cc1,inactive
6,COc1ccc(CN(C)C[C@@H]2OCCCC[C@H](C)Oc3ccc(NC(=O)Nc4ccc(F)cc4)cc3C(=O)N([C@@H](C)CO)C[C@@H]2C)cc1,active
7,Cc1ccc(S(=O)(=O)N(C)C[C@@H]2OCCCC[C@H](C)Oc3ccc(NC(=O)Cc4ccccc4)cc3C(=O)N([C@H](C)CO)C[C@@H]2C)cc1,active
8,COc1ccc(S(=O)(=O)Nc2ccc3c(c2)CC(=O)N([C@H](C)CO)C[C@@H](C)[C@H](CN(C)Cc2ccc(C(=O)O)cc2)O3)cc1,inactive
9,C[C@@H]1CN([C@@H](C)CO)C(=O)c2cc(NS(=O)(=O)c3cccs3)ccc2O[C@@H](C)CCCCO[C@@H]1CN(C)Cc1ccc(C(F)(F)F)cc1,inactive
10,COc1ccc(S(=O)(=O)Nc2ccc3c(c2)C(=O)N([C@@H](C)CO)C[C@@H](C)[C@@H](CN(C)C(=O)Nc2ccc4c(c2)OCO4)OCCCC[C@@H](C)O3)cc1,active
11,C[C@@H]1CN([C@H](C)CO)S(=O)(=O)c2ccc(C#Cc3cccnc3)cc2O[C@H]1CN(C)CC1CCCC1,inactive
12,C[C@H]1CN([C@@H](C)CO)C(=O)c2cc(NS(=O)(=O)c3ccc(Cl)cc3)ccc2O[C@@H]1CN(C)Cc1ccc(C(F)(F)F)cc1,inactive
13,C[C@@H]1CCCCO[C@@H](CN(C)Cc2ccc(C(F)(F)F)cc2)[C@@H](C)CN([C@@H](C)CO)C(=O)c2cc(NC(=O)CCCN(C)C)ccc2O1,inactive
14,COCCN(C)C(=O)c1ccc2nnc([C@H]3CN(S(C)(=O)=O)CCN3C)n2c1,inactive
15,C[C@@H]1CCCCO[C@@H](CN(C)Cc2ccc(C(F)(F)F)cc2)[C@@H](C)CN([C@H](C)CO)C(=O)c2cc(N(C)C)ccc2O1,inactive
16,CCCNC(=O)Nc1ccc2c(c1)C(=O)N(C)C[C@@H](OC)[C@@H](C)CN(C(=O)C1CCOCC1)[C@@H](C)CO2,inactive
17,C[C@@H]1CN([C@H](C)CO)C(=O)c2cc(NC(=O)Cc3ccccc3)ccc2O[C@@H]1CN(C)Cc1ccc(Oc2ccccc2)cc1,inactive
18,COc1ccc(S(=O)(=O)N(C)C[C@H]2Oc3ccc(NS(=O)(=O)c4ccccc4)cc3CC(=O)N([C@H](C)CO)C[C@@H]2C)cc1,inactive
19,COc1ccc2c3c(n(c2c1)C)[C@@H](CO)N(C[C@]13CCN(CC1)S(=O)(=O)c1cn(cn1)C)C(=O)Nc1ccc(cc1)F,inactive
20,C[C@@H]1CN([C@H](C)CO)C(=O)c2cc(NC(=O)NC3CCCCC3)ccc2O[C@@H](C)CCCCO[C@H]1CN(C)Cc1ccc2c(c1)OCO2,inactive
21,Nc1cccc2c(=O)[nH][nH]c(=O)c12,inactive

row,SMILES,cytotoxicity call
1,CC(C)NC(=O)N(C)C[C@@H]1Oc2ncc(-c3ccc(C(=O)N(C)C)cc3)cc2C(=O)N([C@@H](C)CO)C[C@H]1C,inactive
2,NCc1ccc(C(N)=O)cc1,inactive
3,C[C@@H]1CN([C@@H](C)CO)C(=O)Cc2cc(NC(=O)CCC(F)(F)F)ccc2O[C@H]1CN(C)Cc1ccc(Oc2ccccc2)cc1,active
4,O=C(NO)c1ccc(C(=O)N/N=C/[C@H](O)[C@H](O)[C@@H](O)[C@@H](O)CO)cc1,inactive
5,O=C(C[C@H]1C[C@@H]2c3cc(NS(=O)(=O)c4ccc(F)cc4)ccc3O[C@@H]2[C@H](CO)O1)N1CCOCC1,inactive
6,CCOC(=O)[C@H]1CC(C)=NNC1=O,inactive
7,O=C(C[C@@H]1C[C@@H]2c3cc(NC(=O)Nc4ccc(C(F)(F)F)cc4)ccc3O[C@@H]2[C@@H](CO)O1)NC1CCCCC1,inactive
8,COc1ccc(NC(=O)N(C)C[C@H]2Oc3ccc(NC(=O)CCN4CCOCC4)cc3C(=O)N([C@@H](C)CO)C[C@H]2C)cc1,inactive
9,COc1ccc(CN(C)C[C@@H]2OCCCC[C@H](C)Oc3ccc(NS(=O)(=O)c4cccs4)cc3C(=O)N([C@H](C)CO)C[C@@H]2C)cc1,inactive
10,C[C@@H]1CN([C@H](C)CO)C(=O)c2cccc(NS(=O)(=O)c3cccs3)c2O[C@H]1CN(C)C(=O)Nc1cccc2ccccc12,inactive
11,C[C@H]1CN([C@@H](C)CO)C(=O)c2cccc(NC(=O)Nc3cccc4ccccc34)c2O[C@H]1CN(C)S(=O)(=O)c1ccc(F)cc1,inactive
12,COc1ccc(S(=O)(=O)N(C)C[C@H]2Oc3c(NS(=O)(=O)c4cn(C)cn4)cccc3C(=O)N([C@@H](C)CO)C[C@@H]2C)cc1,inactive
13,O=C(N[C@@H]1CC(=O)N(C2CC2)C1)C1CCC1,inactive
14,C[C@@H]1CN([C@H](C)CO)C(=O)CCCn2nncc2CO[C@H]1CN(C)S(=O)(=O)c1cn(C)cn1,inactive
15,COc1ccc(CCN(C)CCCOc2ccc(S(=O)(=O)c3c(C(C)C)cn4ccccc34)cc2)cc1OC,active
16,CCC(=O)O[C@H]1[C@H](O[C@@H]2[C@@H](C)[C@H](O[C@H]3C[C@@](C)(OC)[C@@H](O)[C@H](C)O3)[C@@H](C)C(=O)O[C@H](CC)[C@@](C)(O)[C@H](O)[C@@H](C)C(=O)[C@H](C)C[C@@]2(C)O)O[C@H](C)C[C@@H]1N(C)C,inactive
17,C[C@H]1CN([C@@H](C)CO)C(=O)c2cccc(NC(=O)c3ccncc3)c2O[C@@H]1CN(C)Cc1ccc2c(c1)OCO2,inactive
18,C[C@@H]1CN([C@@H](C)CO)C(=O)c2cc(NC(=O)CCN3CCOCC3)ccc2O[C@H]1CN(C)Cc1ccc2c(c1)OCO2,inactive
19,C[C@@H]1CN([C@@H](C)CO)C(=O)c2cccc(NC(=O)c3nc4ccccc4s3)c2O[C@H]1CN(C)CC1CCCCC1,inactive
20,CN(C)CCCNC(=O)C[C@@H]1CC[C@@H]2[C@@H](COc3ccc(NS(C)(=O)=O)cc3C(=O)N2C)O1,inactive
